Laboratory results reported in PubChem BioAssay AID1159580 (chemical genetic matrix, 2015).
Values joined by “and” are separate entries in the source; they are usually repeats but may differ in a detail not shown here. Equal entries are not always repeated. In all, about 5,500 compounds went through this assay and about 2,000 (36%) were called active. Not shown: some 18% with an inconclusive outcome. Cut-off read from the data, not from the text of the source: active = normalized growth mostly below about 0.91 (no sharp cut-off); inconclusive = no clear call, values can overlap the other calls; inactive = mostly above about 0.92. Some of the results follow.

Test: chemical genetic growth profiling, strain panel (AID 1159580);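 note: tested at 20 µM; growth read once vehicle control cultures reached saturation at 30 °C; 1 = growth at the plate median or of vehicle wells; lower values mean less growth of the strain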
Settings: growth OD

Measured: normalized growth

O=C(O)c1cc2cc(Cc3cccnc3)ccc2o1
inactive: S. cerevisiae deletion strains, locus YAL013W, strain DEP1, hits give low values 1.02 | S. cerevisiae deletion strains, locus YAL040C, strain CLN3, hits give low values 0.986 | S. cerevisiae deletion strains, locus YBR021W, strain FUR4, hits give low values 1 | S. cerevisiae deletion strains, locus YBR229C, strain ROT2, hits give low values 1.01 | S. cerevisiae deletion strains, locus YCL029C, strain bik1, hits give low values 0.995 | S. cerevisiae deletion strains, locus YCL061C, strain MRC1 (second series), hits give low values 1.01 | S. cerevisiae deletion strains, locus YDL035C, strain GPR1, hits give low values 0.994 | S. cerevisiae deletion strains, locus YDL074C, strain BRE1, hits give low values 0.995 | S. cerevisiae deletion strains, locus YDL101C, strain DUN1, hits give low values 1.01 | S. cerevisiae deletion strains, locus YDL134C, strain PPH21, hits give low values 0.993 | S. cerevisiae deletion strains, locus YDL185W, strain tfp1, hits give low values 0.994 | S. cerevisiae deletion strains, locus YDL192W, strain arf1, hits give low values 1 | S. cerevisiae deletion strains, locus YDR101C, strain arx1, hits give low values 1.02 | S. cerevisiae deletion strains, locus YDR162C, strain NBP2, hits give low values 1 | S. cerevisiae deletion strains, locus YDR318W, strain mcm21, hits give low values 0.986 | S. cerevisiae deletion strains, locus YDR363W, strain ESC2, hits give low values 1.01 | S. cerevisiae deletion strains, locus YDR388W, hits give low values 0.989 | S. cerevisiae deletion strains, locus YDR502C, strain sam2, hits give low values 0.996 | S. cerevisiae deletion strains, locus YEL061C, strain CIN8, hits give low values 1 | S. cerevisiae deletion strains, locus YER002W, strain NOP16, hits give low values 0.99 | S. cerevisiae deletion strains, locus YER110C, hits give low values 0.995 | S. cerevisiae deletion strains, locus YER155C, strain BEM2, hits give low values 1.01 | S. cerevisiae deletion strains, locus YER167W, strain BCK2, hits give low values 1 | S. cerevisiae deletion strains, locus YGL078C, strain dbp3, hits give low values 0.991 | S. cerevisiae deletion strains, locus YGL086W, strain mad1, hits give low values 0.998 | S. cerevisiae deletion strains, locus YGL248W, strain PDE1, hits give low values 1 | S. cerevisiae deletion strains, locus YGR135W, strain pre9, hits give low values 1.01 | S. cerevisiae deletion strains, locus YGR229C, strain SMI1, hits give low values 1.05 | S. cerevisiae deletion strains, locus YGR252W, strain gcn5, hits give low values 0.92 | S. cerevisiae deletion strains, locus YHR030C, strain SLT2, hits give low values 0.997 | S. cerevisiae deletion strains, locus YHR079C, strain IRE1 (second series), hits give low values 0.985 | S. cerevisiae deletion strains, locus YHR094C, strain hxt1, hits give low values 0.995 | S. cerevisiae deletion strains, locus YHR129C, strain ARP1, hits give low values 0.997 | S. cerevisiae deletion strains, locus YHR200W, strain rpn10, hits give low values 0.994 | S. cerevisiae deletion strains, locus YIL066C, strain RNR3, hits give low values 1.01 | S. cerevisiae deletion strains, locus YIL073C, strain SPO22, hits give low values 1.01 | S. cerevisiae deletion strains, locus YIL125W, strain kgd1, hits give low values 0.999 | S. cerevisiae deletion strains, locus YIR030C, strain dcg1, hits give low values 0.995 | S. cerevisiae deletion strains, locus YJL095W, strain BCK1, hits give low values 1.01 | S. cerevisiae deletion strains, locus YJL134W, strain LCB3, hits give low values 1 | S. cerevisiae deletion strains, locus YJL168C, strain set2, hits give low values 0.991 | S. cerevisiae deletion strains, locus YJL187C, strain SWE1 (second series), hits give low values 1.01 | S. cerevisiae deletion strains, locus YJR043C, strain POL32, hits give low values 1.02 | S. cerevisiae deletion strains, locus YJR075W, strain HOC1, hits give low values 1.01 | S. cerevisiae deletion strains, locus YKL009W, strain mrt4, hits give low values 0.983 | S. cerevisiae deletion strains, locus YKL068W, hits give low values 0.992 | S. cerevisiae deletion strains, locus YKL085W, strain MDH1 (second series), hits give low values 0.999 | S. cerevisiae deletion strains, locus YKL085W, strain MDH1, hits give low values 0.999 | S. cerevisiae deletion strains, locus YKL190W, strain CNB1, hits give low values 1.01 | S. cerevisiae deletion strains, locus YKR001C, strain vps1, hits give low values 0.997 | S. cerevisiae deletion strains, locus YLR039C, strain RIC1, hits give low values 1.01 | S. cerevisiae deletion strains, locus YLR058C, strain SHM2, hits give low values 1.01 | S. cerevisiae deletion strains, locus YLR102C, strain apc9, hits give low values 0.991 | S. cerevisiae deletion strains, locus YLR262C, strain YPT6, hits give low values 1.03 | S. cerevisiae deletion strains, locus YLR268W, strain sec22, hits give low values 0.986 | S. cerevisiae deletion strains, locus YLR330W, strain CHS5, hits give low values 1.01 | S. cerevisiae deletion strains, locus YLR342W, strain FKS1 (second series), hits give low values 0.988 | S. cerevisiae deletion strains, locus YLR371W, strain rom2, hits give low values 0.988 | S. cerevisiae deletion strains, locus YLR418C, strain cdc73, hits give low values 0.975 | S. cerevisiae deletion strains, locus YML016C, strain PPZ1, hits give low values 1 | S. cerevisiae deletion strains, locus YML032C, strain rad52, hits give low values 0.995 | S. cerevisiae deletion strains, locus YML124C, strain tub3, hits give low values 0.994 | S. cerevisiae deletion strains, locus YMR078C, strain ctf18, hits give low values 0.995 | S. cerevisiae deletion strains, locus YMR223W, strain ubp8, hits give low values 0.995 | S. cerevisiae deletion strains, locus YMR263W, strain SAP30, hits give low values 1 | S. cerevisiae deletion strains, locus YMR307W, strain GAS1, hits give low values 0.967 and 0.989 | S. cerevisiae deletion strains, locus YNL067W, strain RPL9B, hits give low values 1 | S. cerevisiae deletion strains, locus YNL153C, strain GIM3, hits give low values 1.02 | S. cerevisiae deletion strains, locus YNL175C, strain NOP13, hits give low values 1 | S. cerevisiae deletion strains, locus YNL197C, strain WHI3, hits give low values 1.02 | S. cerevisiae deletion strains, locus YNL224C, strain SQS1, hits give low values 1.02 | S. cerevisiae deletion strains, locus YNL233W, strain BNI4, hits give low values 1 | S. cerevisiae deletion strains, locus YNL250W, strain rad50, hits give low values 0.989 | S. cerevisiae deletion strains, locus YNL271C, strain bni1, hits give low values 0.999 | S. cerevisiae deletion strains, locus YNL298W, strain CLA4, hits give low values 0.981 | S. cerevisiae deletion strains, locus YNL307C, strain MCK1, hits give low values 0.995 | S. cerevisiae deletion strains, locus YNR052C, strain pop2, hits give low values 0.99 | S. cerevisiae deletion strains, locus YOL006C, strain TOP1, hits give low values 1.04 | S. cerevisiae deletion strains, locus YOL012C, strain htz1 1.18 | S. cerevisiae deletion strains, locus YOL147C, strain pex11, hits give low values 0.995 | S. cerevisiae deletion strains, locus YOR061W, strain CKA2, hits give low values 1.01 | S. cerevisiae deletion strains, locus YOR069W, strain VPS5, hits give low values 1 | S. cerevisiae deletion strains, locus YOR083W, strain WHI5 (second series), hits give low values 1.03 | S. cerevisiae deletion strains, locus YOR136W, strain idh2, hits give low values 0.997 | S. cerevisiae deletion strains, locus YOR144C, strain elg1, hits give low values 0.995 | S. cerevisiae deletion strains, locus YOR184W, strain ser1, hits give low values 0.988 | S. cerevisiae deletion strains, locus YOR316C, strain cot1, hits give low values 0.992 | S. cerevisiae deletion strains, locus YPL055C, strain LGE1, hits give low values 1.03 and 1.01 | S. cerevisiae deletion strains, locus YPL241C, strain CIN2, hits give low values 1.01 | S. cerevisiae deletion strains, locus YPR119W, strain clb2, hits give low values 0.992 | S. cerevisiae deletion strains, locus YPR141C, strain kar3, hits give low values 0.996 | S. cerevisiae deletion strains, locus YPR163C, strain tif3, hits give low values 0.993 | S. cerevisiae deletion strains, locus YPR167C, strain met16, hits give low values 0.991 | S. cerevisiae deletion strains, strain wtn01, hits give low values 0.986 | S. cerevisiae strains, strain wild type, hits give low values 1
